The values below come from PubChem BioAssay (Tox21).

Each structure is given as a SMILES string. Calls of active or inactive are those of the source. Entries that show only a call come without a potency. Calls come from the whole dose curve.

Sequence of Gonadotropin-releasing hormone receptor (Homo sapiens) (P30968 whole entry, looked up): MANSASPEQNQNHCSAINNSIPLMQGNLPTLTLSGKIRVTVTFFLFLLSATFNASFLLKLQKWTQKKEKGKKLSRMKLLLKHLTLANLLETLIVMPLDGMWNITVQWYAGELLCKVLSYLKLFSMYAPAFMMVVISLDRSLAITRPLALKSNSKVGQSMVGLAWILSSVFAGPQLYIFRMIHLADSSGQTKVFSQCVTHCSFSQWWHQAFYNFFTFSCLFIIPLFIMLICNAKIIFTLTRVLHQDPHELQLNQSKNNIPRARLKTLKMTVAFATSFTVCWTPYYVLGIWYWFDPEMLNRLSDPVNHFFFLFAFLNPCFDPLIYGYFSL

The target in the experiment is Gonadotropin-releasing hormone receptor (Homo sapiens) (UniProt P30968). The experiment is described as follows: Human gonadotropin-releasing hormone receptor (GnRHR) small molecule agonists, calcium flux assay in GnRHR-HEK293 cells (AID 1920063). Note: nearly all actives have a fitted effect of over 35% in size. The following applies: calcium flux fluorescence, agonist mode; series mostly up to 57.6 µM. An excerpt:
National Center for Advancing Translational Sciences [NCATS]
Division of Preclinical Innovation [DPI]
U.S. Environmental Protection Agency [EPA]
National Institutes of Environmental Health Sciences [NIEHS]
National Toxicology Program [NTP]
U.S. Food and Drug Administration [FDA]
Gonadotropin-releasing hormone receptor (GnRHR) is a G-protein-coupled receptor (GPCR) and acts (through phospholipase C) to increase intracellular inositol trisphosphate and then release intracellular calcium stores. Cell-based GnRHR-Hek293 calcium influx assay is using HEK293 cells that have been genetically engineered to express the human GnRHR, which activity can be measured by calcium signaling. A compound/drug can activate (agonist) GnRHR that can be monitored by levels of intracellular calcium.
GnRHR-HEK293 cells developed by Codex Corp contain human GnRHR reporter gene, which was stably integrated into HEK 293 cells. The compound activation can be detected by fluorescence intensity via calcium flux assay. This cell line has been used to screen the Tox21 10K compound library to identify GnRHR agonists.
GnRHR-Hek293 cells were dispensed at 1500cells/4uL/well in 1536-well black wall/clear bottom plates using a multidrop dispenser. After the assay plates were incubated at a 37 C/5% CO2 incubator for 18 hours, 4 uL of Calcium Dye Solution was added to each well. The plates were incubated at 37 C for 1 hour. For agonist mode, 23 nL of compounds dissolved in DMSO, positive controls or DMSO only was transferred to the assay plate by a pin tool station. The fluorescence intensity in the plates was measured using FDSS 7000EX kinetic plate reader with a filter set of Ex/Em=480/540 for 3 min at 1 sec intervals. Each test compound was measured at 15 concentrations and in triplicates.
Consider `c1ccc2c(c1)ccc1ccccc12`, for which the Potency result was “inactive”.

Turning to `CC(C)=CCC/C(C)=C/CO`, the Potency result is “inactive”.

Consider `CCCCC(CC)CO` (stereo not given), for which the Potency entry is “inactive”.

For the compound `O=C1O[C@H](CO)[C@@H](O)[C@H](O)[C@H]1O`, the Potency entry was “inactive”.

For the compound `c1ccc2c(c1)Cc1ccccc1-2`, the Potency result was “inactive”.

With `Fc1ccc(Br)cc1`, the Potency result is “inactive”.

Regarding `OCCOCCOCCOCCO`, the Potency result is “inactive”.

`CC(C)=CCC/C(C)=C\CO`: the Potency result is “inactive”.

On to `C/C=C/C=C/C(=O)O`, for which the Potency result is “inactive”.

`O=C1C(N(CO)C(=O)NCO)N(CO)C(=O)N1CO` (stereo not given): the Potency entry is “inactive”.

For the compound `CC(O)COCC(C)O` (stereo not given), the Potency result is “inactive”.

As to `Nc1nc(=S)c2[nH]cnc2[nH]1`, the Potency result is “inactive”.

On to `COC(=O)CCCC(=O)OC`, for which the Potency entry is “inactive”.

With `CCC(C)(O)CCCC(C)C` (stereo not given), the Potency result was “inactive”.

For `CC1(C)O[C@@H]2C[C@H]3[C@@H]4CCC5=CC(=O)C=C[C@]5(C)[C@@]4(F)[C@@H](O)C[C@]3(C)[C@]2(C(=O)CO)O1`, the Potency result was “inactive”.

`CN1C(=O)CC[C@H]1c1cccnc1`: the Potency entry was “inactive”.

On to `C=C(C)C(=O)OCC(C)O` (stereo not given), for which the Potency result is “inactive”.

As for `S=c1nc[nH]c2nc[nH]c12`, the Potency entry is “inactive”.

Turning to `O=C(O)c1ccc(S(=O)(=O)N(Cl)Cl)cc1`, the Potency entry is “inactive”.

As to `CC(C)=CCCC(C)CCO` (stereo not given), the Potency result is “inactive”.

As to `Cc1ncc(CO)c(CO)c1O`, the Potency result was “inactive”.

As to `C[N+](C)(C)CCCCCC[N+](C)(C)C`, the Potency entry is “inactive”.

Turning to `CN(C)CCN(Cc1cccs1)c1ccccn1`, the Potency result is “inactive”.

For `OCCc1ccccc1`, the Potency entry is “inactive”.

As for `CCCc1c(OCCCCc2nn[nH]n2)ccc(C(C)=O)c1O`, the Potency entry is “inactive”.

In the case of `OC[C@H]1O[C@@H](Oc2ccc(O)cc2)[C@H](O)[C@@H](O)[C@@H]1O`, the Potency result is “inactive”.

On to `CCCCCC1C(=O)CCC1CC(=O)OC` (stereo not given), for which the Potency entry is “inactive”.

On to `C=CC[N+](C)(C)CC=C`, for which the Potency result was “inactive”.

For `c1ccc2scnc2c1`, the Potency result was “inactive”.

As to `O=C(/C=C/C=C/c1ccc2c(c1)OCO2)N1CCCCC1`, the Potency entry is “inactive”.

For the compound `NC(=O)OCC(COC(N)=O)c1ccccc1`, the Potency entry was “inactive”.

As to `CCOC(=O)NNc1nncc2ccccc12`, the Potency result is “inactive”.

Regarding `O=C1CCCCCCCCCCC1`, the Potency entry was “inactive”.

For the compound `CC(C)=CCl`, the Potency entry is “inactive”.

For the compound `Cc1ccc(C(=O)O)o1`, the Potency result was “inactive”.

Regarding `CC(C)c1ccc(C(C)C)cc1`, the Potency result was “inactive”.

In the case of `COC1=CC(=O)C[C@@H](C)[C@]12Oc1c(Cl)c(OC)cc(OC)c1C2=O`, the Potency result was “inactive”.

In the case of `O=C=Nc1ccc(Cc2ccc(N=C=O)cc2)cc1`, the Potency result is “inactive”.

Turning to `CC(=O)c1ccccn1`, the Potency result was “inactive”.

`CC(=O)CC(C)(C)O`: the Potency result was “inactive”.
